High-throughput results: PubChem, National Center for Advancing Translational Sciences (NCATS)
HT1080-NT tox – kills 2HG-producing HT-1080-NT fibrosarcoma cells | HT-1080-NT fibrosarcoma viability, CellTiter-Glo ATP luminescence, 48 h | Potency, µM (titrated, usually from 46.1 µM), for inactives: top-dose activity, negative = less viability, actives largely listed as cytotoxic | hit rate 1.6% among 360,000 | AID 686970;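 also: NT is the 2HG producing partner of a matched IDH1 knockdown line; potency is read from the fitted curve at half-maximal effect; 0% = DMSO-treated cells and -100% = media-only wells without cells; nearly all actives have a fitted effect of over 55% in size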
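Viability of the 2HG-overproducing fibrosarcoma line after 48 hours of compound exposure at 37 degrees C was determined by luminescence with CellTiter-Glo, and concentration-effect curves were then fitted and categorized.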
DT40 TDP1 CPT – growth inhibition of DT40 Tdp1-/-;hTDP1 cells with camptothecin (screen for TDP1 inhibitors); chicken DT40 Tdp1-/-;hTDP1 cells + 20 nM CPT, ATP luminescence, 48 h; Potency, µM (titrated, usually from 46.2 µM), without a hit: at the highest dose activity change, negative = growth inhibition, usual class: inhibitors; hit rate 12% among 420,000; AID 686979; also: potency is read from the fitted curve at half-maximal effect; nearly all actives have a fitted effect of over 55% in size
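Cell growth measured by CellTiter-Glo luminescence after a minimum 48 h, 37 C compound exposure with 20 nM CPT in Tdp1-knockout DT40 cells stably expressing hTDP1, seeded 400/well; qHTS titration format.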
DT40 TDP1 no CPT – qHTS for Inhibitors of human tyrosyl-DNA phosphodiesterase 1 (TDP1): qHTS in cells in absence of CPT; DT40 Tdp1-/- hTDP1 cells, no CPT, ATP luminescence, 48 h; Potency, µM (top dose mostly 46.2 µM), for the others: top-dose activity change, negative = growth inhibition, usual class: inhibitors; hit rate 15% among 420,000; AID 686978, 2013; also: potency is read from the fitted curve at half-maximal effect; nearly all actives have a fitted effect of over 55% in size
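Chicken DT40 Tdp1-/- cells complemented with human TDP1, screened without camptothecin (DMSO vehicle only), 400 cells/well. Compounds pin-transferred, cells incubated at 37 °C for at least 48 hr. Growth read as ATP-dependent luminescence (CellTiter-Glo, 30 min at RT).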
IL-1B inflam inh – inflammasome signaling inhibition, IL-1 beta readout. hit rate 4.7% among 360,000. activity change, % at 57.5 µM. THP-1 LPS/ATP IL-1B secretion, AlphaLISA, 16 h; active compounds read low; in the data active = activity change below about -50%; inconclusive = mostly about -30% to -49%
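THP-1 cells pretreated 1 hr with compounds (up to 57.5 uM final), then stimulated with LPS (250 ng/mL final) plus ATP (1.25 mM final); secreted IL-1B measured by AlphaLISA after 16 hr, decreased signal indicating inhibition.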
12-LOX inh – blocks human arachidonate 12S-lipoxygenase; P18054; purified 12hLO, xylenol orange hydroperoxide absorbance; Potency, µM (titrated, usually from 108 µM), inactives show at the highest dose activity change, negative = inhibition, hits mostly inhibitors; hit rate 1.1% among 580,000; AID 1671190; also: potency is read from the fitted curve at half-maximal effect
Target sequence (P18054 whole entry, looked up): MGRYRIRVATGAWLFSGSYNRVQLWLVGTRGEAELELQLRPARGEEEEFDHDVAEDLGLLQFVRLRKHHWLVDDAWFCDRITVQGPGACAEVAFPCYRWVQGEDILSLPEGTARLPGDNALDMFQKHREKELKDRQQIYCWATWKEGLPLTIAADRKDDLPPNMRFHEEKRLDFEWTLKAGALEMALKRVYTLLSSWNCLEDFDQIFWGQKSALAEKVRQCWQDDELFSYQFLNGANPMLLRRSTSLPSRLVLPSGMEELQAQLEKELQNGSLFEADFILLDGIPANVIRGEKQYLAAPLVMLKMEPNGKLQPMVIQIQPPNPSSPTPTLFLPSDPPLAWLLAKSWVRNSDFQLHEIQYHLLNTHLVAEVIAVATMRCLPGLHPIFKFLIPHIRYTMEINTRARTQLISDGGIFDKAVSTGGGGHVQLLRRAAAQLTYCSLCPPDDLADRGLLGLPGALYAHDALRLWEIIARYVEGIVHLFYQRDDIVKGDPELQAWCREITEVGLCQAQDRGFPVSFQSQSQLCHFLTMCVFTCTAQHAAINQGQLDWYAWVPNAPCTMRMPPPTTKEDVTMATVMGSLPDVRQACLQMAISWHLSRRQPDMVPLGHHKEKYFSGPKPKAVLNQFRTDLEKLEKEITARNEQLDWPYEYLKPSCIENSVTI
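Purified human 12hLO (150 nM final) in 25 mM Hepes, 0.01% Triton X-100, pH 7.0 was preincubated 15 min at room temperature with compound. Then 40 uM arachidonic acid was added, 30 min. Hydroperoxide was read by Fe-XO absorbance ratio 573/405 nm.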
HT1080 IDH1KD tx – kills HT-1080 cells with IDH1 knockdown | HT-1080 IDH1 knockdown viability, ATP luminescence, 48 h | Potency, µM (series often up to 46.1 µM), inactives show at the top dose activity, negative = toxicity, usual class: cytotoxic | hit rate 2% among 360,000 | AID 686971;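 also: potency is read from the fitted curve at half-maximal effect; 0% = DMSO wells and -100% = cell-free medium wells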
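Viability of IDH1-knockdown HT-1080 fibrosarcoma cells was assessed by CellTiter-Glo after 48 h at 37 °C with titrated compound; concentration-effect curves were classified by fit quality and response size.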
An asterisk follows results filed as active; ? = inconclusive; / = no result given; [ ] = remark or other dose. Many of the other results were omitted from the sample, so hits are more common in it than they were. Unless noted, calls follow the shape of the dose curve; as a rule, active = well fitted curve in the direction sought with a large enough effect; inconclusive = small, poorly fitted or top-dose-only effect, or another doubt; inactive = no such curve, though single readings can be large; an effect the other way counts as inactive or inconclusive. Unless noted, % is scaled to controls: 0 for no effect and ±100 for the full control effect.

SMILES | HT1080-NT tox | DT40 TDP1 CPT | DT40 TDP1 no CPT | IL-1B inflam inh | 12-LOX inh | HT1080 IDH1KD tx
Fc1ccc(F)c(C2=NNC(=Nc3ccccc3F)SC2)c1 | ? | ? | 16µM* | -8 | -28% | ?
Cc1ccc(S(=O)(=O)NC(=O)c2ccc(-c3ccc(C)c4ccccc34)o2)cc1 | 0% | ? | ? | -13 | 35µM* | -2%
CCCN(CCC)c1nc2ccccc2nc1C(C#N)C(=O)OC(C)COC (stereo unspecified) | -18% | 23µM* | 23µM* | -51* | 0% | -3%
COC(=O)c1ccc(NC2c3ccccc3C(=O)N2c2cccnc2)cc1 (stereo unspecified) | / | / | / | / | 11% | /
O=C(N/N=C/c1ccc(Cl)c([N+](=O)[O-])c1)c1cc(-c2ccc3c4c(cccc24)CC3)n[nH]1 | 5.2µM* | -28% | ? | ? | 12% | 8.2µM*
CCN(CC)Cc1c(O)ccc2c(=O)c(-c3ccc(Cl)cc3)coc12 | -2% | ? | -21% | 0 | 5% | -1%
O=C1NCCCCCCN(C(=O)c2ccncc2)[C@H]2C[C@H](c3nc(Cc4ccccc4)no3)C[C@@H]12 | / | / | / | / | 7% | /
COCCCNc1oc(-c2ccccc2)nc1C#N | / | / | / | / | -8% | /
O=C(Nc1ccc(OC(F)F)c(Cl)c1)Nc1ccc2c(c1)OCO2 | -24% | ? | 16µM* | -79* | 1% | ?
OCCNCCCCOc1ccc(OCc2ccccc2)cc1 | -28% | ? | ? | -81* | 4% | -29%
O=Nc1[nH]c(=O)c(/C=C(\O)c2ccccc2)nc1NO | ? | ? | 16µM* | -22 | ? | ?
CCCCC(=O)Nc1c(C(=O)N2CCN(c3ccccc3)CC2)oc2ccccc12 | / | 15µM* | 9.2µM* | / | -7% | /
Cc1ccc(C(=O)C[n+]2ccc3ccccc3c2)cc1 | -3% | ? | 15µM* | 20 | -9% | -11%
OCCCCNCc1ccc(OCc2ccccc2)cc1 | -4% | ? | ? | -1 | 4% | -8%
COc1ccc(CNC(=O)CNC(c2ccccc2)c2ccccc2)cc1OC | -6% | -5% | 7.3µM* | -12 | 26% | -2%
Cc1ccc(C)c(CN2C(=O)c3ccccc3S(=O)c3ccc(C(=O)N4CCN(c5ccccn5)CC4)cc32)c1 (stereo unspecified) | ? | ? | 16µM* | -24 | 4% | -12%
Cc1cc(C)cc(CCC(=O)N2CCC3(CC2)C(C(=O)O)CC(=O)N3C)c1 (stereo unspecified) | / | / | / | / | -12% | /
CCCCN(CC)CCNC(=O)c1cc2c(=O)[nH]c3ccccc3c2s1 | 0% | ? | ? | / | -8% | 0%
O=C(NCc1ccc2c(c1)OCO2)c1nc(S(=O)(=O)Cc2ccccc2F)ncc1Cl | 16µM* | 4.1µM* | 2.1µM* | -100* | -14% | ?
CCOC(=O)c1ccc(N2C(=O)c3n[nH]c(C)c3C2c2ccc(OCC)cc2)cc1 (stereo unspecified) | / | ? | 10µM* | / | ? | /
CNCC(C)COc1ccccc1OCc1ccccc1 (stereo unspecified) | -12% | ? | ? | -7 | -17% | -20%
CC(NC(=O)c1n[nH]c(=O)c2ccccc12)c1ccco1 (stereo unspecified) | / | / | / | / | -23% | /
CCOCCn1c(CN(C)Cc2ccccc2)nc2c1c(=O)n(C)c(=O)n2C | 0% | ? | 23µM* | 43 | 9% | 2%
Cc1ccc(CN2c3ccccc3S(=O)(=O)c3ccccc32)cc1 | / | 26µM* | ? | / | -19% | /
COc1ccc(C(=O)NC2CCN(c3cc(-c4ccc(F)cc4)[nH]n3)CC2)c(OC)c1 | / | / | / | / | 10% | /
SMILES | HT1080-NT tox | DT40 TDP1 CPT | DT40 TDP1 no CPT | IL-1B inflam inh | 12-LOX inh | HT1080 IDH1KD tx
O=C(C=Cc1ccccc1O)c1ccccc1O | 23µM* | ? | 15µM* | -97* | -24% | 18µM*
COC(=O)c1cc(Sc2c(Cl)cccc2Cl)ccn1 | -19% | -25% | 2.3µM* | 32 | 40µM* | ?
Cc1ccccc1NC(=S)/C(=C(\[O-])c1ccc(C)c([N+](=O)[O-])c1)[n+]1ccccc1 | ? | ? | ? | -1 | -21% | 12%
Cc1cccn2c(=O)c(C=C(C#N)C#N)c(N3CCN(c4cccc(Cl)c4)CC3)nc12 | 8% | -20% | ? | -75* | -14% | 9%
COc1ccc(NC(=O)C(=O)NCCC2CCCCN2S(=O)(=O)c2ccc(F)cc2)cc1 (stereo unspecified) | ? | 21µM* | 10µM* | -7 | 0% | -57%
O=S(=O)(Cc1ccccc1)NCc1cccc(CNS(=O)(=O)Cc2ccccc2)c1 | / | / | / | / | 35µM* | /
CCc1nc2ccc(C(=O)Nc3ccc(OC)c(OC)c3)cn2c1N(CC)Cc1cccc(Br)c1 | ? | 23µM* | 23µM* | -57* | 13% | 16µM*
N=C(N)SCc1ccc([N+](=O)[O-])cc1 | / | / | / | / | -21% | /
COc1nccc(N2CCC(CC(=O)NCCN3CCCCC3)CC2)n1 | / | / | / | / | 58% | /
CCc1nc2ccc(C(=O)NCCc3ccccn3)cn2c1N(C)Cc1cccs1 | 8% | ? | 18µM* | -21 | -4% | 15%
Cc1ccc(CNC(=O)N2CCCC2c2nc(CCOc3ccc(F)cc3)no2)cc1 (stereo unspecified) | / | / | / | / | 3% | /
CCOC(=O)c1c(-c2ccccc2)oc2cc(CN(C)C)c(O)c(CN(C)C)c12 | ? | ? | ? | 66 | -26% | 11µM*
O=C(NC1CCN(Cc2ccccc2)CC1)c1cccc(C(F)(F)F)c1 | / | / | / | / | -29% | /
CN(C)c1ccc(C=NNC(=S)Nc2ccc(F)cc2)cc1 | -5% | 3.7µM* | 4.6µM* | ? | ? | -28%
CCNC(=O)CSc1nc2ccccc2c(=O)n1-c1cccc(OC)c1 | 7% | 0% | -8% | -17 | 14% | 3%
